The values below come from ChEMBL document CHEMBL2218924, “A broad activity screen in support of a chemogenomic map for kinase signalling research and drug discovery” (Biochem J, 2013).

The target of assay [1] is T1, Tyrosine-protein kinase ZAP-70 (Homo sapiens) (UniProt P43403).
T1 sequence (whole entry): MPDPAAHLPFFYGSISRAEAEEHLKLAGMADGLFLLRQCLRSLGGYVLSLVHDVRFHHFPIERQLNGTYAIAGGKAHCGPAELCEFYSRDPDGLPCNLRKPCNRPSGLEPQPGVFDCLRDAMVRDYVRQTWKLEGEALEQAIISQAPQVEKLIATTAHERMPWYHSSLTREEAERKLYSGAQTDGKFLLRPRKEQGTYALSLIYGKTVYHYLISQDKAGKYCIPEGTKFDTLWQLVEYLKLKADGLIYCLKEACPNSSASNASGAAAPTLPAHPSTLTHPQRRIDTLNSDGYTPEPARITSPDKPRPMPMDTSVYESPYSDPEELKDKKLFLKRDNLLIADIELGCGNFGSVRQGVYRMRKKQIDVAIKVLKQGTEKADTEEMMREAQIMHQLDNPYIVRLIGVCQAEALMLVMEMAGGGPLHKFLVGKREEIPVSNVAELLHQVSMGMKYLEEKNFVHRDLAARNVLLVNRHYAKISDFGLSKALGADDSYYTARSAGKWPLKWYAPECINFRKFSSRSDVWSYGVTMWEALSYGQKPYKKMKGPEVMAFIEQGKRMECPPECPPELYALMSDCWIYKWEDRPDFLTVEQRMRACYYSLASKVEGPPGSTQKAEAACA
The settings on record: at 10 µM.

The target of assay [2] is Tyrosine-protein kinase Yes (Homo sapiens) (UniProt P07947). The settings on record: at 10 µM.
Tyrosine-protein kinase Yes (Homo sapiens), sequence (P07947 2-543 limits assumed): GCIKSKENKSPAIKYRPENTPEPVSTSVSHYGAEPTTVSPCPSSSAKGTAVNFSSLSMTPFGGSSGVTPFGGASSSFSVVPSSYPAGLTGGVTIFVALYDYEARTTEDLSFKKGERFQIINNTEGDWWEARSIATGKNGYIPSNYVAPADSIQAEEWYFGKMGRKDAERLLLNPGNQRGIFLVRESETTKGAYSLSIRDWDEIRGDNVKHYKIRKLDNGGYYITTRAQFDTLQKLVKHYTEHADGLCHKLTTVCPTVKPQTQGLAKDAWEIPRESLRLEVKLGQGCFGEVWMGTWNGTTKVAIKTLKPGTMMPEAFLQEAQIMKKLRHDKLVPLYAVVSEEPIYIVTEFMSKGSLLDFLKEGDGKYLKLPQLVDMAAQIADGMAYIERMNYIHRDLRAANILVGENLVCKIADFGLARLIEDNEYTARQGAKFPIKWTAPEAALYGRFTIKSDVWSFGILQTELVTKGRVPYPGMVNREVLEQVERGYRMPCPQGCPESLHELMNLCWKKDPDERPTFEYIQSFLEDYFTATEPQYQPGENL
For assay [3], the target named is T1, Tyrosine-protein kinase ZAP-70 (Homo sapiens). The settings on record: at 1 µM.
The target in assay [4] is Death-associated protein kinase 3 (Homo sapiens) (UniProt O43293). The settings on record: at 1 µM.
Death-associated protein kinase 3 (Homo sapiens), sequence (O43293 whole entry, looked up): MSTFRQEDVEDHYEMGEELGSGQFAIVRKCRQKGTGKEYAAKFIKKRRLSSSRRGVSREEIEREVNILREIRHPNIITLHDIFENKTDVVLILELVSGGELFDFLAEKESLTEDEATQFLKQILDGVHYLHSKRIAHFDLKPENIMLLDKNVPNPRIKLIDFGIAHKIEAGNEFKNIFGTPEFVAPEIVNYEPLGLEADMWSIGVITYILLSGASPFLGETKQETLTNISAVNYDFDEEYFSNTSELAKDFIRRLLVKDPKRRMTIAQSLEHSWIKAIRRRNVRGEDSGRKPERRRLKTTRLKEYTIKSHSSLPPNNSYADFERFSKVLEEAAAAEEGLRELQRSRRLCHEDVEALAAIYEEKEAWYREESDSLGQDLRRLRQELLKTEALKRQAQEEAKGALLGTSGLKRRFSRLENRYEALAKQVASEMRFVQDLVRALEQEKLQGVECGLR
Assay [5] concerns the target Mast/stem cell growth factor receptor Kit (Homo sapiens) (UniProt P10721). The settings on record: at 1 µM.
Assay [6] shares this target. The settings on record: at 10 µM.
The target in assay [7] is Proto-oncogene tyrosine-protein kinase Src (Homo sapiens) (UniProt P12931). The settings on record: at 1 µM.
Proto-oncogene tyrosine-protein kinase Src (Homo sapiens), sequence (P12931 2-536 limits assumed): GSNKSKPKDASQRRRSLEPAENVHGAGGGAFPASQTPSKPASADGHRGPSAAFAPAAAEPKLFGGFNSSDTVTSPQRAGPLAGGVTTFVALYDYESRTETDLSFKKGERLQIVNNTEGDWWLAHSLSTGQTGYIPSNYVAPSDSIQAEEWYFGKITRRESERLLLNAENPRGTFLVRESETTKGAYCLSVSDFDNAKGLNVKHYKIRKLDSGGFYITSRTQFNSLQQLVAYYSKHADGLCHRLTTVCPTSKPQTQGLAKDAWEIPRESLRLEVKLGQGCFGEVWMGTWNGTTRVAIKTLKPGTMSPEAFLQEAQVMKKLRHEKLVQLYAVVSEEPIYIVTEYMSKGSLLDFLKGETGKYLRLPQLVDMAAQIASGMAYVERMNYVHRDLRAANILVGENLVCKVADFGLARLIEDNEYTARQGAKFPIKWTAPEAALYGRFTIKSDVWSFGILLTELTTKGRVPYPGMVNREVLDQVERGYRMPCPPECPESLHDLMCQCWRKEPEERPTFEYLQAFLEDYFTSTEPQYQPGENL
The target is the same in assay [8]. The settings on record: at 10 µM.
In assay [9] the target is Serine/threonine-protein kinase mTOR (Homo sapiens) (UniProt P42345). The settings on record: at 10 µM.
For assay [10] the target is unchanged. The settings on record: at 1 µM.
For assay [11] the target is unchanged. The settings on record: at 10 µM. The source holds these as a separate data set.
Assay [12] deals with Ribosomal protein S6 kinase beta-1 (Homo sapiens) (UniProt P23443). The settings on record: at 1 µM.
Ribosomal protein S6 kinase beta-1 (Homo sapiens), sequence (P23443 whole entry, looked up): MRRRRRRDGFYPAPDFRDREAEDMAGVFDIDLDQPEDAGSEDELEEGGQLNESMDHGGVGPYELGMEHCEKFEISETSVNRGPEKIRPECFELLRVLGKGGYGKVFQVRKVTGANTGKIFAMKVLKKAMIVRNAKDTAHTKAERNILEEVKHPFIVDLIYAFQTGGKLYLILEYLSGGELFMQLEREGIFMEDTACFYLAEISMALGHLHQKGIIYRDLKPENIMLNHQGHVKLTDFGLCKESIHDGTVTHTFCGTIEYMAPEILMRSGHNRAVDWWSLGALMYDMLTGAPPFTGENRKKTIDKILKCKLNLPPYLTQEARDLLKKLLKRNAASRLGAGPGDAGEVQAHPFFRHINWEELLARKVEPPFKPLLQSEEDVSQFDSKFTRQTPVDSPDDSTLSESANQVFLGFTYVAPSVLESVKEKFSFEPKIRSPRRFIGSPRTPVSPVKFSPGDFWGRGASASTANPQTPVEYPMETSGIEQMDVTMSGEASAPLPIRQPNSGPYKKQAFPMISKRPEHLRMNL
Assay [13] has the same target. The settings on record: at 10 µM.
In assay [14] the target is Tyrosine-protein kinase Yes (Homo sapiens) (UniProt P07947). The settings on record: at 1 µM.
Assay [15] addresses Death-associated protein kinase 3 (Homo sapiens) (UniProt O43293). The settings on record: at 10 µM.
Assay [16] addresses RAF proto-oncogene serine/threonine-protein kinase (Homo sapiens) (UniProt P04049). The settings on record: at 1 µM.
Assay [17] has the same target. The settings on record: at 10 µM.
Assay [18] concerns the target Serine/threonine-protein kinase mTOR (Homo sapiens) (UniProt P42345). The settings on record: at 1 µM. This is another data set of the same source.
Assay [19] has as its target T2, Eukaryotic elongation factor 2 kinase (Homo sapiens) (UniProt O00418).
T2 sequence (whole entry): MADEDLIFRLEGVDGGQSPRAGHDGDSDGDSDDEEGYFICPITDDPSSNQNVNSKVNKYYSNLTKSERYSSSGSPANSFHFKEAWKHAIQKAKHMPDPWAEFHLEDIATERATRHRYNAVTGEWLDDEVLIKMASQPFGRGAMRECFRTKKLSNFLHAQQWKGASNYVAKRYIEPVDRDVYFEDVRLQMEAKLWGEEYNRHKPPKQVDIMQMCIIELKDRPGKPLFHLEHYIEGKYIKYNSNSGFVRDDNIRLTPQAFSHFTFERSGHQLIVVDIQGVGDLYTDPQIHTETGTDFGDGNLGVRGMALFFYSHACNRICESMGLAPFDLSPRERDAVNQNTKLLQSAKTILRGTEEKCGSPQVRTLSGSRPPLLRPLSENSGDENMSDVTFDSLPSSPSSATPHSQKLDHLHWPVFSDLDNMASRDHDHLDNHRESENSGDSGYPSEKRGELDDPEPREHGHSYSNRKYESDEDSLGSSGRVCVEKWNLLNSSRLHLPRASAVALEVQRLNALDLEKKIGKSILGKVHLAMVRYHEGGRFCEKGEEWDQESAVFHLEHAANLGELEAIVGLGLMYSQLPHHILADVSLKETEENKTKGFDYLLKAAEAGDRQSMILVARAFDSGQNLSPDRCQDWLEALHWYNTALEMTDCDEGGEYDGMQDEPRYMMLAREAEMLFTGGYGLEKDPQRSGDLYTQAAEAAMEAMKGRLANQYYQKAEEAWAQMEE
The settings on record: at 1 µM.

In assay [20] the target is T2, Eukaryotic elongation factor 2 kinase (Homo sapiens). The settings on record: at 10 µM.

SMILES strings stand for the structures.

RAF proto-oncogene serine/threonine-protein kinase (Homo sapiens), sequence (P04049 whole entry): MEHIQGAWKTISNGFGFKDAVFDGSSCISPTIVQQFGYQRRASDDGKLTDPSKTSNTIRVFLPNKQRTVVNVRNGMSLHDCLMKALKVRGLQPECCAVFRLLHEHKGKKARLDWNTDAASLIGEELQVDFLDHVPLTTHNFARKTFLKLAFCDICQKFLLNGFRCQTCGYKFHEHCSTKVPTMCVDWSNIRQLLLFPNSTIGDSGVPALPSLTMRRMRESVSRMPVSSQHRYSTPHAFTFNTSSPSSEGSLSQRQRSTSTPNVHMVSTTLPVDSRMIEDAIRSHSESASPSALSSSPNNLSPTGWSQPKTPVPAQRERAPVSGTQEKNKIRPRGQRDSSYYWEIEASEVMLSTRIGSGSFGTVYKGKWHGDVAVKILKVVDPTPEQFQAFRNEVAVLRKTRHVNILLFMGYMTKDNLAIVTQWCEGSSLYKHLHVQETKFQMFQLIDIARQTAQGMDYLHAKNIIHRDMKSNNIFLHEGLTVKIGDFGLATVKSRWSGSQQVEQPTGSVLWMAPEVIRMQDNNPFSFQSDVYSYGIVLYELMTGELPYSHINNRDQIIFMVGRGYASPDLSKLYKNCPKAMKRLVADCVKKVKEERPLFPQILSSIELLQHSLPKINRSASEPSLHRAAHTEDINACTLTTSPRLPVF
Mast/stem cell growth factor receptor Kit (Homo sapiens), sequence (P10721 whole entry): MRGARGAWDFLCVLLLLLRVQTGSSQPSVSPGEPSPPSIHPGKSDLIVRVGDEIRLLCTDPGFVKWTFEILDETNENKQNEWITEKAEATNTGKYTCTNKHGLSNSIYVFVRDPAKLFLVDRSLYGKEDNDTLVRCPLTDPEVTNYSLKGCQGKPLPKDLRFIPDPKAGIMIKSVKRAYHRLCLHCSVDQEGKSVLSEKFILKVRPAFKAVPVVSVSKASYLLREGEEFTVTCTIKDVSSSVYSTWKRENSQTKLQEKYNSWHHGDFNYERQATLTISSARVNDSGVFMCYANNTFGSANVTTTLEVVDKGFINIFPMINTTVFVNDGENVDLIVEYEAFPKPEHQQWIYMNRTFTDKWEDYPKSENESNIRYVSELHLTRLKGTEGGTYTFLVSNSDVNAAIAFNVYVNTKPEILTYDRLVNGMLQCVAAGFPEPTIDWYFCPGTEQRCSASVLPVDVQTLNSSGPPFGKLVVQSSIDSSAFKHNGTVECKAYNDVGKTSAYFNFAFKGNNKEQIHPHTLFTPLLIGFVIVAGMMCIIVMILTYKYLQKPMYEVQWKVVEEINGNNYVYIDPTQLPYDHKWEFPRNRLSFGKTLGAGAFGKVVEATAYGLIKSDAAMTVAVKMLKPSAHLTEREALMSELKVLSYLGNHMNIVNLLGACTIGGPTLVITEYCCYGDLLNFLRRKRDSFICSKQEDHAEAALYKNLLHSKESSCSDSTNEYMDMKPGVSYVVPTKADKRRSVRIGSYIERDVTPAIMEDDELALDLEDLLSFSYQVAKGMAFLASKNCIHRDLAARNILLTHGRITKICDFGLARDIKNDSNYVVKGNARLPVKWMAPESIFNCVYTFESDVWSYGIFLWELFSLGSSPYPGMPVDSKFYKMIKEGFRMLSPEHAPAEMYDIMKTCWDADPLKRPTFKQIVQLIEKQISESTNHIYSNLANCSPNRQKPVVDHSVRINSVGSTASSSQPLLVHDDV

The term residual activity denotes the signal under treatment as a percentage of the control signal. On to `O=C(Nc1ccc(Cl)cc1)c1ccccc1NCc1ccncc1`, for which the residual activity in assay [1] was found to be 142%.

With `COc1ccc2c(c[n+](C)c3c4cc5c(cc4ccc23)OCO5)c1OC`, the residual activity in assay [2] came to 84%; in assay [3], 119%; in assay [1], 95%; in assay [4], 94%; in assay [5], 123%; in assay [6], 95%. The residual activity in [7] was 74%; in assay [8], 69%; in assay [9], 88%; in [10] it was 98%; in assay [11], 89%; in [12], 130%. Besides, the residual activity in [13] came to 63%.

For the molecule `O=C(CCCc1ccc(-c2ccccc2F)cc1)Nc1ccc(O)cc1`, the residual activity in assay [1] was found to be 109%.

Take `CN(C)CCCn1cc(C2=C(c3c[nH]c4ccccc34)C(=O)NC2=O)c2ccccc21`: in [1], the residual activity stood at 118%.

As for `CCn1cnc2c(Nc3cccc(Cl)c3)nc(N[C@@H]3CCCC[C@@H]3N)nc21`, the residual activity in [14] worked out at 7%; in assay [2] it was 1%; in [3] it was 93%; in [1], 95%; in [15], 55%; in assay [16], 68%. In addition, the residual activity in assay [17] is 23%; in assay [6], 86%; in assay [7], 22%; in assay [8] it was -1%; in assay [18] it was 114%; in assay [9] it was 94%. In addition, the results for the residual activity in assay [12] and in assay [13] were 66% and 32%, respectively.

As for `COc1ccc(C(=O)Nc2sc3c(c2C(N)=O)CCCC3)cc1OC`, the residual activity in [1] was determined as 114%.

Consider `CC(=O)c1ccc(N2CCOCC2)cc1O`, for which the residual activity in [1] worked out at 86%.

Take `O=C1Cc2c([nH]c3ccc([N+](=O)[O-])cc23)-c2ccccc2N1`: the residual activity in assay [1] stood at 105%.

As for `O=C1NC(=O)/C(=C\c2ccc3nccnc3c2)S1`, the residual activity in [1] turned out to be 94%.

On to `O=C1c2ccccc2-c2nc3nnnn3nc21`, for which the residual activity stood at 111% in assay [3]; 120% in assay [1]; 114% in [15]; 101% in assay [17]; 112% in [8]; 83% in assay [12]. Further, the residual activity in [13] turned out to be 64%.

As for `C[S+]([O-])c1ccc(-c2nc(-c3ccc(F)cc3)c(-c3ccncc3)[nH]2)cc1` (stereo not given), the residual activity in assay [2] worked out at 45%; in [3], 124%; in assay [1], 130%; in [4] it was 98%; in assay [15], 100%; in [16], 17%. Besides, the residual activity in [17] was 3%; in assay [5] it was 119%; in [6], 102%; in [7], 112%; in assay [8], 65%; in [19], 111% (inactive). Also, the residual activity in assay [20] turned out to be 91%; in [18], 106%; in [9] it was 89%; in assay [10], 86%; in [11], 96%; in [12], 103%. For the same molecule, the residual activity in [13] came out at 87%.

Consider `O=C1NC(=O)c2cc(Nc3ccc(F)cc3)c(Nc3ccc(F)cc3)cc21`, for which the residual activity in assay [1] was 119%.

As for `N/C(=N\[N+](=O)[O-])N/N=C\c1ccc(-c2cccc([N+](=O)[O-])c2)o1`, the residual activity in assay [2] is 100%; in [3], 99%; in assay [1], 100%; in [16], 88%; in assay [17], 80%; in [10], 125%. Besides, the residual activity in [11] stood at 88%; in assay [12], 85%; in assay [13], 62%.
